Assay outcomes (PubChem)
This is a sample that favours compounds with a hit; in the whole collection about 1.1% have one here.
TbPYK inhibitor: T. brucei pyruvate kinase inhibition; Q57TT1; TbPYK enzyme, Kinase-Glo Plus ATP luminescence, 45 min; Potency, µM (titrated, usually from 76.8 µM), for inactives: top-dose activity, negative = inhibition, actives largely listed as inhibitors; 0.12% of 410,000 active; also: % is scaled to controls: 0 for no effect and ±100 for the full control effect; nearly all actives have a fitted effect of over 50% in size
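Glycolytic pyruvate kinase of T. brucei was incubated with substrate, test compound and 130 uM ADP for 45 minutes at room temperature. Luminescent Kinase-Glo Plus signal was measured after 10 minutes.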
FBPA Giardia inh: Giardia lamblia aldolase inhibition | A8B2U2 | purified Giardia FBPA | Potency, µM (top dose mostly 59.6 µM), without a hit: top-dose activity, negative = inhibition, most hits filed as inhibitors | 0.71% of 290,000 active; also: % is scaled to controls: 0 for no effect and ±100 for the full control effect; nearly all actives have a fitted effect of over 55% in size
Target sequence (A8B2U2 whole entry, looked up): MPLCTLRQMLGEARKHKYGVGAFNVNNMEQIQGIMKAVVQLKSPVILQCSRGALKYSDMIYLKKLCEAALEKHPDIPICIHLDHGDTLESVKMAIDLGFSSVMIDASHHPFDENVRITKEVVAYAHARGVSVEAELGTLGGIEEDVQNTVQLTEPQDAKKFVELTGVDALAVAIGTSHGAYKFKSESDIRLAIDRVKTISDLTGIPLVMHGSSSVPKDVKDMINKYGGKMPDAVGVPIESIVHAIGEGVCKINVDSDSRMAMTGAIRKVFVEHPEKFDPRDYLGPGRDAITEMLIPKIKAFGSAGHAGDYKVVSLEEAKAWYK
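40 nM FBPA preincubated 10 min at RT with compound (up to 57.5 uM final), then substrate plus GAPDH/TPI/NAD/arsenate coupling and diaphorase/resazurin added. Fluorescence read after 20 min at RT, 525/598 nm.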
SARS PLpro yeast: blocks SARS-CoV papain-like protease in a yeast assay | AID 485353 | S. cerevisiae expressing SARS-CoV PLpro, growth rescue | 0.19% of 330,000 active | Potency, µM (series often up to 32.9 µM), for inactives: at the highest dose activity, positive = growth rescue, actives largely listed as activators; calls by dose curve; also: 0% is about no effect; nearly all actives have a fitted effect of over 55% in size
RE007 growth inh: less growth of the S. pombe RE007 Vpr strain; S. pombe RE007 Vpr strain, BacTiter-Glo ATP luminescence, 24 h; Potency, µM (doses to about 92.2 µM), inactives show top-dose activity change, negative = less growth, most hits filed as inhibitors; 0.21% of 360,000 active; AID 651644; active = well fitted falling curve with a large enough effect; inconclusive = small, poorly fitted or top-dose-only effect; inactive = no such curve, though single readings can be large or run the other way; also: % is scaled to controls: 0 for no effect and ±100 for the full control effect; nearly all actives have a fitted effect of over 50% in size
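Fission yeast strain RE007, carrying one chromosomally integrated HIV-1 vpr copy, was seeded at OD 0.01 in PMG+AL medium with 23 nL pinned compound. After 24 h at 30 °C and 99% humidity, viability was read by BacTiter-Glo luminescence.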
LmPK inhibitor: LmPK (Leishmania mexicana) enzyme inhibition. Q27686. purified LmPK, Kinase-Glo ATP luminescence, 1 h. Potency, µM (titrated, usually from 57.5 µM), inactives show at the top dose activity change, negative = inhibition, most hits filed as inhibitors. 0.37% of 290,000 active. AID 1721; also: % is scaled to controls: 0 for no effect and ±100 for the full control effect
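In 50 mM imidazole pH 7.2 with 7 mM MgCl2, LmPK (0.1 nM) turned over PEP (0.5 mM) and ADP (0.1 mM) for 1 h at room temperature. Luciferase read-out of ATP.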
Numbers without * were called inactive; ! = not confirmed by another sample; [ ] = another dose, or the depositor's remark. Unless noted, calls follow the shape of the dose curve; as a rule, active = well fitted curve in the direction sought with a large enough effect; inconclusive = small, poorly fitted or top-dose-only effect, or another doubt; inactive = no such curve, though single readings can be large; an effect the other way counts as inactive or inconclusive. Potency is read from the fitted curve at half-maximal effect.

Results for O=C(Cc1ccccc1[N+](=O)[O-])NCc1ccc(Cl)cc1 ?
TbPYK inhibitor: -12%; FBPA Giardia inh: 1%; SARS PLpro yeast: -7%; RE007 growth inh: 6%; LmPK inhibitor: -4%

Results for COc1ccc(Cl)cc1NC(=O)Cn1cc2c(n1)CCC(C)C2 (stereo unspecified) ?
TbPYK inhibitor: -7%

How did Cc1ccsc1CN1CCc2nc(Nc3ccccc3)ncc2C1 do in these assays?
TbPYK inhibitor: 0%

What do the screens show for `CN1CCC(N(Cc2cccs2)c2ccccc2)CC1`?
TbPYK inhibitor: 8%

What do the screens show for `c1ccc(OCc2nc3ccccc3[nH]2)cc1`?
TbPYK inhibitor: 0%; FBPA Giardia inh: -7%; SARS PLpro yeast: -13%; RE007 growth inh: -4%; LmPK inhibitor: 11µM*

What do the screens show for `CSc1ccccc1NC(=O)Nc1ccc(Cl)cc1`?
TbPYK inhibitor: -28%; FBPA Giardia inh: -14%; SARS PLpro yeast: -19%; RE007 growth inh: -2%; LmPK inhibitor: inconclusive

How did COc1ccc(Nc2nnc(-c3ccc(C)c(S(=O)(=O)N4CCN(C)CC4)c3)c3ccccc23)cc1 do in these assays?
TbPYK inhibitor: -4%

What do the screens show for `Nc1cccc(-c2nc3ccc(N)cc3s2)c1`?
TbPYK inhibitor: inconclusive; FBPA Giardia inh: -10%; SARS PLpro yeast: -17%; RE007 growth inh: -24%; LmPK inhibitor: 13µM*

Results for S=c1[nH]nc(Cc2cccc3ccccc23)n1-c1ccccc1 ?
TbPYK inhibitor: 5µM*; FBPA Giardia inh: -16%; SARS PLpro yeast: 5%; RE007 growth inh: 11%; LmPK inhibitor: 14µM*

How did c1csc(-c2nc(CN3CCSCC3)cs2)c1 do in these assays?
TbPYK inhibitor: inconclusive; FBPA Giardia inh: -13%; SARS PLpro yeast: -1%; RE007 growth inh: -15%; LmPK inhibitor: 16µM*

Results for Cc1ccc(NC(=O)c2cc(N3C(=O)C=CC3=O)ccc2N2CCOCC2)cc1 ?
TbPYK inhibitor: 22µM*; FBPA Giardia inh: -11%; SARS PLpro yeast: -6%; RE007 growth inh: 8.9µM*; LmPK inhibitor: 38%

Results for Nc1ncnc(Nc2ccc(Cl)cc2)n1 ?
TbPYK inhibitor: -2%

Results for CC(C)N1[N]C(=C2C=c3cc(O)ccc3=N2)c2c(N)ncnc21 ?
TbPYK inhibitor: 6%

Results for COC1=CC(=O)c2ccccc2C1=O ?
TbPYK inhibitor: -6%; SARS PLpro yeast: -19%; RE007 growth inh: 22µM*

How did COc1ccccc1N1CCN(C(=O)Cn2ncc3ccsc3c2=O)CC1 do in these assays?
TbPYK inhibitor: -14%

Results for Cc1ccnc2nc(C(=O)Nc3ccc4c(c3)OCO4)nn12 ?
TbPYK inhibitor: -21%; FBPA Giardia inh: -5%; SARS PLpro yeast: -15%; RE007 growth inh: -10%; LmPK inhibitor: 16µM*

How did COc1cccc(-c2ccc(SCc3ccccn3)nn2)c1 do in these assays?
TbPYK inhibitor: -6%; FBPA Giardia inh: -8%; SARS PLpro yeast: -1%; RE007 growth inh: -23%; LmPK inhibitor: 14µM*

What do the screens show for `Cc1ccc(-c2nc3ccc(C(=O)O)cc3nc2-c2ccc(C)cc2)cc1`?
TbPYK inhibitor: -2%; SARS PLpro yeast: 1%; RE007 growth inh: 2%; LmPK inhibitor: 7%

How did Cc1ccc(C)c(-c2csc(NC(=O)C3=COCCO3)n2)c1 do in these assays?
TbPYK inhibitor: -1%; SARS PLpro yeast: -33%; RE007 growth inh: 25µM*

Results for COc1ccccc1C1CC(=O)Oc2cc3c(cc21)OCO3 (stereo unspecified) ?
FBPA Giardia inh: 40µM*

What do the screens show for `CN1/C(=C/c2cc[n+](C)c3ccccc23)C=Cc2ccccc21`?
TbPYK inhibitor: -25%; FBPA Giardia inh: inconclusive; SARS PLpro yeast: -3%; RE007 growth inh: 10µM*; LmPK inhibitor: inconclusive

Results for CCOc1cc(CNc2ccc(N(C)C)cc2)cc(Br)c1OCC(=O)NC(C)(C)C ?
TbPYK inhibitor: -12%; FBPA Giardia inh: 5µM*; SARS PLpro yeast: -22%; RE007 growth inh: inconclusive; LmPK inhibitor: 1%

What do the screens show for `CN(C)[C@@H]1C(=O)C(C(N)=O)=C(O)[C@@]2(O)C(=O)C3=C(O)c4c(O)cccc4[C@@](C)(O)[C@H]3[C@H](O)[C@@H]12`?
TbPYK inhibitor: -15%; FBPA Giardia inh: 4.5µM*; SARS PLpro yeast: 13%; RE007 growth inh: 9%[18.4 µM]; LmPK inhibitor: -1%

Results for CC1CCC/C(=C\Nc2ccc(O)cc2)C1=O (stereo unspecified) ?
TbPYK inhibitor: -26%; FBPA Giardia inh: 7.9µM*; SARS PLpro yeast: 7%; RE007 growth inh: 4%; LmPK inhibitor: 1%

What do the screens show for `Nc1nc2ccccc2n1C(=O)c1ccccc1`?
TbPYK inhibitor: inconclusive; FBPA Giardia inh: -27%; SARS PLpro yeast: -2%; RE007 growth inh: inconclusive; LmPK inhibitor: 6.3µM*

How did CCCc1cc(C(=O)Nc2cccc(C(C)=O)c2)no1 do in these assays?
TbPYK inhibitor: 1%; FBPA Giardia inh: -5%; SARS PLpro yeast: -18%; RE007 growth inh: 0%; LmPK inhibitor: 11%

Results for Cc1ccc(-c2nc3c(c(SCc4ccc(Br)cc4)n2)Cc2c(CO)cnc(C)c2O3)cc1 ?
TbPYK inhibitor: -6%

What do the screens show for `CCn1nc(/C=C/c2ccccc2)nc2c(=O)n(C)c(=O)nc1-2`?
TbPYK inhibitor: -10%; FBPA Giardia inh: 1%; SARS PLpro yeast: 0%; RE007 growth inh: 28µM*; LmPK inhibitor: 5%

Results for Cc1cccc(C(=O)OCC(=O)N2CCCCCC2)c1O ?
TbPYK inhibitor: -3%; SARS PLpro yeast: 2%; RE007 growth inh: 2%

What do the screens show for `Cc1c(N=Nc2c(O)[nH]c(=S)[nH]c2=O)c(=O)n(-c2ccccc2)n1C`?
TbPYK inhibitor: -30%; FBPA Giardia inh: inconclusive; SARS PLpro yeast: -4%; RE007 growth inh: 7%; LmPK inhibitor: 1%

Results for O=C(Nc1ccccn1)c1cc2ccccc2o1 ?
TbPYK inhibitor: inconclusive; FBPA Giardia inh: -6%; SARS PLpro yeast: -54%; RE007 growth inh: inconclusive; LmPK inhibitor: 10µM*

How did COc1cc(C(CC(=O)Nc2cc(C)ccc2C)N2Cc3ccccc3C2=O)cc(OC)c1OC (stereo unspecified) do in these assays?
TbPYK inhibitor: -1%

How did S=C1NCCOCCOCCOCCOCCN1 do in these assays?
TbPYK inhibitor: -2%; FBPA Giardia inh: -15%; SARS PLpro yeast: -5%; RE007 growth inh: -8%; LmPK inhibitor: 1%
